# Laboratory results published in paper PMC7862700, “An all-to-all approach to the identification of sequence-specific readers for epigenetic DNA modifications on cytosine”.
# Legend:
# Assay in all cases: DAPPL (digital affinity profiling via proximity ligation, sequencing); 10 mM Tris-HCl pH 7.5, 50 mM NaCl, 1 mM DTT, 4% glycerol, room temperature, 30 min; GST-TFs on glutathione beads, 16-mer random dsDNA library, 0.1% formaldehyde crosslink after washing; high values mean tight binding
# FLI1 = target: T1, FLI1 (Homo sapiens, UniProt Q01543 1-452); conditions: protein: recombinant; tags: N-terminal GST; dsDNA, one strand shown
# T1 sequence: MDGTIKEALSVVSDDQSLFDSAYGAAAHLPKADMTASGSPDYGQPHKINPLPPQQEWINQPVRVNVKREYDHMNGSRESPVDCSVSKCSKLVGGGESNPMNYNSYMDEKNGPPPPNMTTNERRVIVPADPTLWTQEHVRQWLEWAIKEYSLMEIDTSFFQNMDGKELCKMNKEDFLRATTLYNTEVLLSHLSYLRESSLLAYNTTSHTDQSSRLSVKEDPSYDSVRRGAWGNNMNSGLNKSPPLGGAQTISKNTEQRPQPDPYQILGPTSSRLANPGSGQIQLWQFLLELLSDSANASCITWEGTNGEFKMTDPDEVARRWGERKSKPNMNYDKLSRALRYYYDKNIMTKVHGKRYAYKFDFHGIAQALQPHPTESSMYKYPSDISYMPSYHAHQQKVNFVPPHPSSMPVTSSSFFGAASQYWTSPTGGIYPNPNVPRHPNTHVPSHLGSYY
# Summary of the method: (§1)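 Pools were built from human transcription factors expressed in yeast as GST fusions, captured on glutathione beads and DNA-barcoded, along with a tag-only sample. Incubation with 200 nmole of a 16-mer random double-stranded DNA library lasted 30 min at room temperature in Tris/NaCl/DTT/glycerol buffer, and was followed by washing, 0.1% formaldehyde crosslinking, proximity ligation, PCR amplification and Illumina NextSeq500 sequencing. Binding signal is the quotient of each hexamer's read frequency for a factor and its frequency for the tag-only sample.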
# ELK1 = target: T2, ELK1 (Homo sapiens, UniProt P19419 1-428); conditions: protein: recombinant; tags: N-terminal GST; dsDNA, one strand shown
# T2 sequence: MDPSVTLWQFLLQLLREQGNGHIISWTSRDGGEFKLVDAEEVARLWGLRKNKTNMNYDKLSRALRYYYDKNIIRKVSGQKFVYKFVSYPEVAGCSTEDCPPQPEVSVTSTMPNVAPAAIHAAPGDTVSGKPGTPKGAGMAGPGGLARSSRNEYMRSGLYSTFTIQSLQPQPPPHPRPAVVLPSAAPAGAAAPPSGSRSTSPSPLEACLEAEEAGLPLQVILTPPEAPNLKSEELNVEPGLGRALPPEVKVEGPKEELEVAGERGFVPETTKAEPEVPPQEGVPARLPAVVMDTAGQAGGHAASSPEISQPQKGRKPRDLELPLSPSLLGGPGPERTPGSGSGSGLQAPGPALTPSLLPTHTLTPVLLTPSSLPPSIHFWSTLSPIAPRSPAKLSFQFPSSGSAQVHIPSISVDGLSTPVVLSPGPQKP
# Summary of the method: as §1
# GABPA = target: T3, GABPA (Homo sapiens, UniProt Q06546 1-454); conditions: protein: recombinant; tags: N-terminal GST; dsDNA, one strand shown
# T3 sequence: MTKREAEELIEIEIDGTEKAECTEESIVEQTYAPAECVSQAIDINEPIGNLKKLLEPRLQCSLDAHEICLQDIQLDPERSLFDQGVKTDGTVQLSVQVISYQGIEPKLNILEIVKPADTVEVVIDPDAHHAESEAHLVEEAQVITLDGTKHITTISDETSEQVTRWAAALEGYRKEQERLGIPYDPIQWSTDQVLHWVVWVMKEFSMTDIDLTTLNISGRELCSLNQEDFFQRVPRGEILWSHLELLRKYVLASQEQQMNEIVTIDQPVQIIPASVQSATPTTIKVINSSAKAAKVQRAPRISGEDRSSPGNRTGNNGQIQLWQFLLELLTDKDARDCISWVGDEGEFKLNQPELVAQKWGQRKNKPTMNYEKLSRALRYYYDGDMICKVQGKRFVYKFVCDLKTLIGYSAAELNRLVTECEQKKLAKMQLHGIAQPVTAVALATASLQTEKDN
# Summary of the method: as §1
# ERG = target: T4, ERG (Homo sapiens, UniProt P11308 1-479); conditions: protein: recombinant; tags: N-terminal GST; dsDNA, one strand shown
# T4 sequence: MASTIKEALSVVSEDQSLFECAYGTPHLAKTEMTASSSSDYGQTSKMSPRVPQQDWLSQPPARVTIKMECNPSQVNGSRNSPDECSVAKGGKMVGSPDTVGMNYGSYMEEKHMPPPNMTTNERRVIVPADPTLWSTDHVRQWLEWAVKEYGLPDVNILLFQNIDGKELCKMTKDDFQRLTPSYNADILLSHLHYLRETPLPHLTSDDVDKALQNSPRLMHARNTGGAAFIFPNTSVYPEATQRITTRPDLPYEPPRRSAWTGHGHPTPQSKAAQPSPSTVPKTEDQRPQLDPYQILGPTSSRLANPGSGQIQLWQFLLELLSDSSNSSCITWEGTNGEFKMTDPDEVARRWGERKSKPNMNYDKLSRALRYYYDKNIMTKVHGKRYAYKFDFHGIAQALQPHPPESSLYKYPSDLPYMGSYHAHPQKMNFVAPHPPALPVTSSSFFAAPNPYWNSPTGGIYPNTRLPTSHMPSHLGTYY
# Summary of the method: as §1
# ELF1 = ELF1 (Homo sapiens, UniProt P32519 1-619); conditions: protein: recombinant; tags: N-terminal GST; dsDNA, one strand shown
# Summary of the method: as §1
# EHF = target: T5, EHF (Homo sapiens, UniProt Q9NZC4 1-300); conditions: protein: recombinant; tags: N-terminal GST; dsDNA, one strand shown
# T5 sequence: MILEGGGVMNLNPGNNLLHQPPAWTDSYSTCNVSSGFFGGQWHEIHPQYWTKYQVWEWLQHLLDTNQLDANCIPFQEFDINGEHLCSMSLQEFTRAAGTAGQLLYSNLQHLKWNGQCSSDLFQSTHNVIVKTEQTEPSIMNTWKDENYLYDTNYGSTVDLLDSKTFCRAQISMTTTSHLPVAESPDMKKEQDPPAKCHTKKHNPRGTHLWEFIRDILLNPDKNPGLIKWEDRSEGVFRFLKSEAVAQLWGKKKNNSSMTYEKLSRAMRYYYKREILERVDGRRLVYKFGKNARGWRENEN
# Summary of the method: as §1
# SPI1 = SPI1 (Homo sapiens, UniProt P17947 1-270); conditions: protein: recombinant; tags: N-terminal GST; dsDNA, one strand shown
# Summary of the method: as §1
# SPIB = SPIB (Homo sapiens, UniProt Q01892 1-262); conditions: protein: recombinant; tags: N-terminal GST; dsDNA, one strand shown
# Summary of the method: as §1
# ELK3 = target: T6, ELK3 (Homo sapiens, UniProt P41970 1-407); conditions: protein: recombinant; tags: N-terminal GST; dsDNA, one strand shown
# T6 sequence: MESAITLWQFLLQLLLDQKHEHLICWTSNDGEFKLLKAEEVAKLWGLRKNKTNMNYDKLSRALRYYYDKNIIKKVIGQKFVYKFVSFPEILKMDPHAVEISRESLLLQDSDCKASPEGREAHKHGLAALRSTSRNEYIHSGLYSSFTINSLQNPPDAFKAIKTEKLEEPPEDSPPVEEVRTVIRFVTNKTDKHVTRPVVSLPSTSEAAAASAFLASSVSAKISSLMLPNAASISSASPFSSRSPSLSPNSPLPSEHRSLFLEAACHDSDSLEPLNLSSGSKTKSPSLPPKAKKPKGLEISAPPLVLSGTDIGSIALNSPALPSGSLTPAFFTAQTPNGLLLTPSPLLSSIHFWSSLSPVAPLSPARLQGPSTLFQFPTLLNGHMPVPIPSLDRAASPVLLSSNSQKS
# Summary of the method: as §1
# FEV = target: T7, FEV (Homo sapiens, UniProt Q99581 1-238); conditions: protein: recombinant; tags: N-terminal GST; dsDNA, one strand shown
# T7 sequence: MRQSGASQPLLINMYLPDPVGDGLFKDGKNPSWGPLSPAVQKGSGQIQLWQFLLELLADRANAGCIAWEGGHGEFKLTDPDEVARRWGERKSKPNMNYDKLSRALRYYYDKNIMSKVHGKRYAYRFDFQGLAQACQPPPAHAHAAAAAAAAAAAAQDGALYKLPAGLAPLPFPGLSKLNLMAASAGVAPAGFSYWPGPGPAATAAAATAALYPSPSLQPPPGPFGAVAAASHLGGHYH
# Summary of the method: as §1
# ETV5 = ETV5 (Homo sapiens, UniProt P41161 1-510); conditions: protein: recombinant; tags: N-terminal GST; dsDNA, one strand shown
# Summary of the method: as §1
# HSF1 = HSF1 (Homo sapiens, UniProt Q00613 1-529); conditions: protein: recombinant; tags: N-terminal GST; chain copies: 3; dsDNA, one strand shown
# Summary of the method: as §1
# SPIC = target: T8, SPIC (Homo sapiens, UniProt Q8N5J4 1-248); conditions: protein: recombinant; tags: N-terminal GST; dsDNA, one strand shown
# T8 sequence: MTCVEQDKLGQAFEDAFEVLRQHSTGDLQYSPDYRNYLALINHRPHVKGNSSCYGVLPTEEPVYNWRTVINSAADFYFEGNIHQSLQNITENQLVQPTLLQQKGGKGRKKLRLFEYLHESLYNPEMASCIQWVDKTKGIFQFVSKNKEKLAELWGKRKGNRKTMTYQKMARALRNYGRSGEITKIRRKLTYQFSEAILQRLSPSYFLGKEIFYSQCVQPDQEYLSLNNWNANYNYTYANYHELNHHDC
# Summary of the method: as §1
# ELF4 = ELF4 (Homo sapiens, UniProt Q99607 1-663); conditions: protein: recombinant; tags: N-terminal GST; dsDNA, one strand shown
# Summary of the method: as §1
# ELK4 = target: T9, ELK4 (Homo sapiens, UniProt P28324-2 1-405); conditions: protein: recombinant; tags: N-terminal GST; dsDNA, one strand shown
# T9 sequence: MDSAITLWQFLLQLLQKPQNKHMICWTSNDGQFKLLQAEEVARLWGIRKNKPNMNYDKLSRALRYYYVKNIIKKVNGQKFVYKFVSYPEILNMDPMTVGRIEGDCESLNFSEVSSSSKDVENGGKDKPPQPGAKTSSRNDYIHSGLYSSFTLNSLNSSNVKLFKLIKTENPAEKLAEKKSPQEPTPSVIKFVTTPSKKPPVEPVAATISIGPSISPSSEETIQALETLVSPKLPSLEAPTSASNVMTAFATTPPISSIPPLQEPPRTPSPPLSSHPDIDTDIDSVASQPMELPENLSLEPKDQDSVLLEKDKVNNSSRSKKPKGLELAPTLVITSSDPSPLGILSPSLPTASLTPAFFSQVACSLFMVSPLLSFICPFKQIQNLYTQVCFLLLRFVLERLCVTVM
# Summary of the method: as §1
# ETV2 = target: T10, ETV2 (Homo sapiens, UniProt O00321 1-342); conditions: protein: recombinant; tags: N-terminal GST; dsDNA, one strand shown
# T10 sequence: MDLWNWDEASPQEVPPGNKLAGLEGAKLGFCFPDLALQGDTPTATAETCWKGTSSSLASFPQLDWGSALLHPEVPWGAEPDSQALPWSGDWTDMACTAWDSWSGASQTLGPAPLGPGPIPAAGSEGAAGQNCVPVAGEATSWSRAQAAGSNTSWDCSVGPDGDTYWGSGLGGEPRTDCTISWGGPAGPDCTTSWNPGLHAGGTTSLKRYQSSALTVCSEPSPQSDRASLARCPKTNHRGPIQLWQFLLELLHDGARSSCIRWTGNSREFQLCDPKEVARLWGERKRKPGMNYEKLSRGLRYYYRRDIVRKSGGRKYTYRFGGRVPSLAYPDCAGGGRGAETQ
# Summary of the method: as §1
# ELF3 = target: T11, ELF3 (Homo sapiens, UniProt P78545 1-371); conditions: protein: recombinant; tags: N-terminal GST; dsDNA, one strand shown
# T11 sequence: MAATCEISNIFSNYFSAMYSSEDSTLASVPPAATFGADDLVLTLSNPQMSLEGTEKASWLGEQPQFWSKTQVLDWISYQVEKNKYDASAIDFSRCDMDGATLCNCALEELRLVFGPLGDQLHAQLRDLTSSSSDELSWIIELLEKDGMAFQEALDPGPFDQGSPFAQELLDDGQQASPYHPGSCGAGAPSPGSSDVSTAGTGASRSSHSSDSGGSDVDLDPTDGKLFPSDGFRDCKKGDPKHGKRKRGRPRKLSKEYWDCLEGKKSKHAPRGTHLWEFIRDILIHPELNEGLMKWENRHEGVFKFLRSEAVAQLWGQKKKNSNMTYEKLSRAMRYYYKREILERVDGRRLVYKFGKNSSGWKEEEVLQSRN
# Summary of the method: as §1
# CRX = CRX (Homo sapiens, UniProt O43186 1-299); conditions: protein: recombinant; tags: N-terminal GST; dsDNA, one strand shown
# Summary of the method: as §1
# ETV1 = ETV1 (Homo sapiens, UniProt P50549 1-477); conditions: protein: recombinant; tags: N-terminal GST; dsDNA, one strand shown
# Summary of the method: as §1
# CRX, sequence (O43186 whole entry): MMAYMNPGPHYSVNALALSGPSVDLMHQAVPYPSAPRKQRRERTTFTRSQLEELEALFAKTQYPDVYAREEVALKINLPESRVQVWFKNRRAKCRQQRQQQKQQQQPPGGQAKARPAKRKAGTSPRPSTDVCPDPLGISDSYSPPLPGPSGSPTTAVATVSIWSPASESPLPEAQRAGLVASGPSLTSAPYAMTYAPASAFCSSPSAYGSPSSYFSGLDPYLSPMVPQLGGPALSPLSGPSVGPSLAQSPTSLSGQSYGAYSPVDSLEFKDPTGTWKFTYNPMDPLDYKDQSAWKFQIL
# SPIB, sequence (Q01892 whole entry): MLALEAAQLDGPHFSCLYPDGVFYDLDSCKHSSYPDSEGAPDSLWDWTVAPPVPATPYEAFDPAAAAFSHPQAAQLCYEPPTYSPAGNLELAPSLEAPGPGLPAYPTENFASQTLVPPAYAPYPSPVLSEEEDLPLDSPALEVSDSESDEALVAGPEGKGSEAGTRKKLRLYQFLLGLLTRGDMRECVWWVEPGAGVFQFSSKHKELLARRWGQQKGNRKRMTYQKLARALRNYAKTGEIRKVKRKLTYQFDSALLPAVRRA
# ETV5, sequence (P41161 whole entry): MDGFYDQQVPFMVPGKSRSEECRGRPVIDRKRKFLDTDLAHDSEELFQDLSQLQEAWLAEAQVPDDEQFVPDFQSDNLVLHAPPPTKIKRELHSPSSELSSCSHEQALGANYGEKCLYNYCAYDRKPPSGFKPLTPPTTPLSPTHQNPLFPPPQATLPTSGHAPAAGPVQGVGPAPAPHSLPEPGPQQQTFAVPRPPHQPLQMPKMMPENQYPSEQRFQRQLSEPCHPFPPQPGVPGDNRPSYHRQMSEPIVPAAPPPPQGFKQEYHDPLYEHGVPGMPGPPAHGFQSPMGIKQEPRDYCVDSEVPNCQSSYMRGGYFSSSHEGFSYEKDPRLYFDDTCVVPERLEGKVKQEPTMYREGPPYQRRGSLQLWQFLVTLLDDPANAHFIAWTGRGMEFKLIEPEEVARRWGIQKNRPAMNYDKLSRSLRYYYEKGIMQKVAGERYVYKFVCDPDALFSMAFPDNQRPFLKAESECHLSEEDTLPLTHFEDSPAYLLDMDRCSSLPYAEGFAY
# HSF1, sequence (Q00613 whole entry): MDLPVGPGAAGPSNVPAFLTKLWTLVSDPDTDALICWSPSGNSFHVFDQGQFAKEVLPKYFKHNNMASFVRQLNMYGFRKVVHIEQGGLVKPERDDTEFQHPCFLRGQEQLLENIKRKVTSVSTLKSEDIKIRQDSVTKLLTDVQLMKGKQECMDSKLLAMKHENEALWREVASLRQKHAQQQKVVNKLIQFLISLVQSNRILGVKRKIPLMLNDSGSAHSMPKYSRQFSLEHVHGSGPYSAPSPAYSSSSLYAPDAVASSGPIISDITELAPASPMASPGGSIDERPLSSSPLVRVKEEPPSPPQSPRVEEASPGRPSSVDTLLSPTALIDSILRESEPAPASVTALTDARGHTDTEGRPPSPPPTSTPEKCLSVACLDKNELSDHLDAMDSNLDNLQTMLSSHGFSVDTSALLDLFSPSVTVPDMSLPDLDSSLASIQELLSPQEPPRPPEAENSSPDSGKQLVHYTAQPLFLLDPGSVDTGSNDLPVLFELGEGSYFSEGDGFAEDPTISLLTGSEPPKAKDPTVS
# ELF4, sequence (Q99607 whole entry): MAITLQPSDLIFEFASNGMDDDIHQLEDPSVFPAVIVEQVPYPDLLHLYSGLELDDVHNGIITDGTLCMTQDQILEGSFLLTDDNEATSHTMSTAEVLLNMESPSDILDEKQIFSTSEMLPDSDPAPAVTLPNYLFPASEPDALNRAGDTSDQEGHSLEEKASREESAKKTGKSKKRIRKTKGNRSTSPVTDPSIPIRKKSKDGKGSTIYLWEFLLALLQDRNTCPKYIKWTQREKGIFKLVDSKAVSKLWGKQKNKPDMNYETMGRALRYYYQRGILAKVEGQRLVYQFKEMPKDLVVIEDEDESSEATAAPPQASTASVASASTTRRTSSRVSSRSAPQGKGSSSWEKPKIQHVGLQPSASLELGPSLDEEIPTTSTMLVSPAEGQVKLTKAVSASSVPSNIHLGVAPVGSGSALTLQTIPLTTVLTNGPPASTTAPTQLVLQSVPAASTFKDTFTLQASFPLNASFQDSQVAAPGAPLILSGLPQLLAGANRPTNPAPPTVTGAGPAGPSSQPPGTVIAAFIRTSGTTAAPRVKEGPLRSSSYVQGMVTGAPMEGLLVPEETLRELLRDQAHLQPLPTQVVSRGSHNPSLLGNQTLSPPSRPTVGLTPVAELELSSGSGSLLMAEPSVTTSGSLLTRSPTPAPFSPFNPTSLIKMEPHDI
# ETV1, sequence (P50549 whole entry): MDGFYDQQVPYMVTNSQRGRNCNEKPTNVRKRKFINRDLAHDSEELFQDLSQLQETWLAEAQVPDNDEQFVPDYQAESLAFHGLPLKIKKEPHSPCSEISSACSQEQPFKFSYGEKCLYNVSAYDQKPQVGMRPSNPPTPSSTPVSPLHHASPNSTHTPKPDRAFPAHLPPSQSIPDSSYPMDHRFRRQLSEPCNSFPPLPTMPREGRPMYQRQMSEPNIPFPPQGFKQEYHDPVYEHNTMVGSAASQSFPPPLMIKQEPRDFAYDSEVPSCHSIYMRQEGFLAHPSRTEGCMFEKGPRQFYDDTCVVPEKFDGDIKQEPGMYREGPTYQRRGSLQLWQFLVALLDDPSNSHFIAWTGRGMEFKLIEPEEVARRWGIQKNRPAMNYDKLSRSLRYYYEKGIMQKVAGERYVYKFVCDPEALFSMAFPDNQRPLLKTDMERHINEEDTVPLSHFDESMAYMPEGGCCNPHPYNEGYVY
# ELF1, sequence (P32519 whole entry): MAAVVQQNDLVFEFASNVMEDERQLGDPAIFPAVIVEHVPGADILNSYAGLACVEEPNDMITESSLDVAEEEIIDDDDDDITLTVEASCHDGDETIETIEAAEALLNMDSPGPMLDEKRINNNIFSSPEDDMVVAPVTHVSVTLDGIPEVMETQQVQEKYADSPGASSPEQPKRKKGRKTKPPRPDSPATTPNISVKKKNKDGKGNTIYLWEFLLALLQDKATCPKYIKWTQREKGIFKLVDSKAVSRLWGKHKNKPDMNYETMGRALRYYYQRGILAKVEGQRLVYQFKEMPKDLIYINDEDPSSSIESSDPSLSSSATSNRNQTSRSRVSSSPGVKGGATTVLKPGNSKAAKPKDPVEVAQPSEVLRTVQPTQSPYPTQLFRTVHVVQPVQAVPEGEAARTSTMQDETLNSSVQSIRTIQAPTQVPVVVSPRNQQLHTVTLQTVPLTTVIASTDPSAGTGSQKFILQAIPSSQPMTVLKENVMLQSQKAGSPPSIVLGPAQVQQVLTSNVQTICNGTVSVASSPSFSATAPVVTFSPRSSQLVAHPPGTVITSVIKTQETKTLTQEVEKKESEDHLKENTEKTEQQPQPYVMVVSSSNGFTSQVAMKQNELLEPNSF
sequence,measurement,setting,value
CCTAAC,binding signal,FLI1,"1.56 fold enrichment (6-mer frequency, TF over GST control)"
same,binding signal,ELK1,"1.43 fold enrichment (6-mer frequency, TF over GST control)"
same,binding signal,GABPA,"1.37 fold enrichment (6-mer frequency, TF over GST control)"
same,binding signal,ERG,"1.42 fold enrichment (6-mer frequency, TF over GST control)"
same,binding signal,ELF1,"1.44 fold enrichment (6-mer frequency, TF over GST control)"
same,binding signal,EHF,"1.31 fold enrichment (6-mer frequency, TF over GST control)"
same,binding signal,SPI1,"1.48 fold enrichment (6-mer frequency, TF over GST control)"
same,binding signal,SPIB,"1.4 fold enrichment (6-mer frequency, TF over GST control)"
same,binding signal,ELK3,"1.42 fold enrichment (6-mer frequency, TF over GST control)"
same,binding signal,FEV,"1.38 fold enrichment (6-mer frequency, TF over GST control)"
same,binding signal,ETV5,"1.42 fold enrichment (6-mer frequency, TF over GST control)"
same,binding signal,HSF1,"1.19 fold enrichment (6-mer frequency, TF over GST control)"
same,binding signal,SPIC,"1.49 fold enrichment (6-mer frequency, TF over GST control)"
same,binding signal,ELF4,"1.53 fold enrichment (6-mer frequency, TF over GST control)"
same,binding signal,ELK4,"1.36 fold enrichment (6-mer frequency, TF over GST control)"
same,binding signal,ETV2,"1.41 fold enrichment (6-mer frequency, TF over GST control)"
same,binding signal,ELF3,"1.51 fold enrichment (6-mer frequency, TF over GST control)"
same,binding signal,CRX,"1.25 fold enrichment (6-mer frequency, TF over GST control)"
same,binding signal,ETV1,"1.35 fold enrichment (6-mer frequency, TF over GST control)"
